Hits are enriched below; roughly 6.3% of the tested compounds scored in any of these assays.
A340 absorber: compound light absorbance at 340 nm, profiling panel, artefact control, biochemical, MLSMR library, data from PS, PMK, MK assays. fold change at 10 µM. AID 708, 2007. compound absorbance at 340 nm, fold over control. 65,000 tested, under 10 active;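 active = at 10 µM dose, initial 340 nm absorbance at least 2 fold that of control wells; inactive = change under 2 fold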;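 note: initial absorbance extrapolated from kinetic A340 decline of NADH oxidation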
NADH enzymes: inhibitors of PK/LDH coupling enzymes, profiling panel, artefact control, biochemical, MLSMR library. coupled PK/LDH NADH assays, four targets. IC50, µM (doses to about 10 µM), inactives show at the top dose inhibition. 65,000 tested, 0.02% active;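 active = single-dose screening hits from any of four coupled enzyme assays that gave an IC50 when retested across doses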;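 note: the DPM-DC format reads NADH fluorescence rather than 340 nm absorbance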
Spn PMK inh: S. pneumoniae PMK inhibitors, primary screen, biochemical, mevalonate pathway, pilot trial included. purified PMK, PK/LDH-coupled NADH absorbance 340 nm. 65,000 tested, 0.49% active. inhibition, % at 10 µM. phosphomevalonate kinase (Streptococcus pneumoniae D39);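 active = top-ranked compounds by inhibition in the single 10 µM screen, taking a fixed number of the strongest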;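 note: 0% = full reaction with DMSO carrier and 100% = background rate without enzyme reaction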
Spn DPM-DC inh: S. pneumoniae DPM-DC inhibitors, primary screen, biochemical, PK/LDH-coupled NADH fluorescence | diphosphomevalonate decarboxylase (Streptococcus pneumoniae D39) | purified DPM-DC | calls only at 10 µM | 65,000 tested, 0.49% active;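 active = the 320 compounds with the highest percent inhibition in the single-dose primary screen, excluding strongly autofluorescent ones, cut at about 32% in these data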;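 note: kinetic rate of NADH fluorescence loss reporting ADP formed by the decarboxylase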
Spn MK inh: S. pneumoniae MK inhibitors, primary screen, biochemical, PK/LDH-coupled NADH absorbance. 65,000 tested, 0.48% active. inhibition, % at 10 µM. mevalonate kinase [Streptococcus pneumoniae D39]. purified MK, PK/LDH-coupled NADH absorbance 340 nm;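 active = ranked among the strongest by inhibition in the single 10 µM screen, a fixed top-ranked set picked for dose follow-up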
Fluor 339 460: intrinsic fluorescence of library compounds, ex339/em460 – biochemical, MLSMR library, data from DPM-DC assay, artefact control, profiling panel | compound autofluorescence, ex339/em460 nm, NADH buffer; hits give high values; 1 = no-compound wells, NADH background | 65,000 tested, 5.5% active | fluorescence fold increase at 10 µM;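 active = at 10 µM, mean starting fluorescence two-fold or more over control wells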;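 note: signal is the first read of a kinetic run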
* hit, by the source's call; i = inactive; . = not tested or not shown; + = active, no number.

SMILES	A340 absorber	NADH enzymes	Spn PMK inh	Spn DPM-DC inh	Spn MK inh	Fluor 339 460
COc1ccc(OC)c(-c2nnc(-c3ccc(C)o3)o2)c1	1.1	11%	10	.	12	3.9*
Cn1c(C(=O)NCCCN2CCN(c3ccc(F)cc3)CC2)cc2c(=O)n(C)c3ccccc3c21	0.99	2%	9	i	7	1.1
CCC(=O)N(Cc1ccco1)c1nc(-c2ccccc2)cs1	1	9%	27*	i	0	1
CCc1cc2c(=O)c(-c3cscn3)coc2c(CN(C)C)c1O	1.1	4%	1	.	6	2.3*
CCn1nc(NC(=O)c2cccnc2)c2cc3ccccc3nc21	0.99	3%	0	i	0	1.2
COc1cc(CNc2ccc3[nH]c(=O)[nH]c3c2)cc(Cl)c1OCC(=O)NC(C)(C)C	1.1	11%	4	i	2	3*
CCCCNc1cc(NC(C)=O)cc2cc(OC)c(OC)cc12	1.1	6%	2	.	9	2.1*
CCCc1cc(=O)oc2cc3oc(C)c(C)c3cc12	1	2%	6	i	0	1.5
COC(=O)c1ccc(Nc2cc(C)nc(-c3ccccc3O)n2)cc1	1.1	79%	92	+	81*	1.8
COc1ccc(C2(C)NC(=O)N(Cc3cc(Cl)cc4c3OCOC4)C2=O)cc1OC (configuration not stated)	0.9	13%	31*	i	7	1.1
CSc1nc(N)nc(SC2C=CCCC2)c1C#N (configuration not stated)	1	1%	0	i	3	1.1
C=CCNS(=O)(=O)c1ccc(OCC(=O)OCC)cc1	1	4%	1	i	6	1.1
C=CCn1c(NC(=O)c2ccccc2)c(C#N)c2nc3ccccc3nc21	1.1	15%	16	.	14	2.1*
COCCN(CCOC)Cc1c(O)ccc2c3c(c(=O)oc12)CCC3	1.2	14%	19	.	9	2*
O=C(CCn1nc(-c2ccccc2)ccc1=O)N1CCN(c2ccccn2)CC1	1	6%	19	i	0	1.1
COc1cc2[nH]c(=O)n3nc(-c4ccccc4)nc3c2cc1OC	1.1	16%	19	.	13	2.1*
COc1ccc(S(=O)(=O)C(C#N)c2nc3ccccc3nc2N2CCCCC2)cc1 (configuration not stated)	1.1	11%	0	i	12	1.8
CCOC(=O)C1CCCN(C(=O)c2ccc3c(c2)NC(=O)C(N2CCOCC2)S3)C1 (configuration not stated)	1	6%	18	i	1	1.1
Cc1cccc(C)c1NC(=O)CSc1nnc(CCCCCNC(=O)OC(C)(C)C)o1	1.1	4%	6	i	6	1.2
Cc1oc(-c2ccccc2F)nc1CS(=O)(=O)CC(=O)NCCN(C)C1CCCCC1	1.1	0%	1	i	0	1
Cc1ccc(Cn2nnc3c(=O)n(Cc4cc(C)ccc4C)cnc32)cc1	0.99	3%	8	i	1	1.1
Cc1cc(C(=O)OCC(=O)Nc2cc(C(F)(F)F)ccc2N2CCOCC2)c(C)o1	0.98	8%	15	i	8	1.1
O=C1c2ccccc2NC(c2ccncc2)N1c1ccccn1 (configuration not stated)	1.1	0%	0	.	0	2.1*
Cc1nnsc1-c1nc2ccccc2[nH]1	1.1	9%	17	.	0	4.9*
CC1CCN(S(=O)(=O)c2ccc(NC(=O)CN3CCN(C)CC3)cc2)CC1	1	20%	13	i	48*	1.1
CC(=O)C1=C(O)C=C(c2ccco2)CC1c1ccco1 (configuration not stated)	1.1	7%	18	i	0	1
COc1ccc2nc3oc(C(=O)N4CCN(c5ccccc5F)CC4)cc3cc2c1	1	2%	7	i	0	1.4
CC(=O)c1ccc(NS(=O)(=O)Cc2ccccc2)cc1	1.1	4%	2	i	5	1
CCOc1ccc(C2C=C(c3ccc(F)cc3)Nc3ncnn32)cc1 (configuration not stated)	1	2%	0	.	0	2.5*
